Screening results from PubChem.
An excerpt weighted towards active compounds, which were near 4.6% of everything screened.
D1 potentiator: Potentiators of Human D1 Dopamine Receptor: qHTS; HEK293 TREx D1 cells, calcium flux, dopamine EC20 potentiation; potentiation, % at 10 µM; hit rate 0.036% among 360,000; in the data active = potentiation above about 30%
D1 antag: Antagonist of Human D 1 Dopamine Receptor: qHTS; HEK293 TREx D1 cells, calcium flux, dopamine EC80; stronger effect = lower value; hit rate 3.2% among 360,000; activity change, negative = inhibition, % at 10 µM; in the data active = activity change below about -30%
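Using tetracycline-induced force-coupled D1 Hek293 cells and a calcium dye, signals were followed for 180 s after compound, then for 180 s after EC80 dopamine, to detect inhibitors.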
D1 agonist: Allosteric Agonists of the Human D1 Dopamine Receptor: qHTS | D(1A) dopamine receptor (Homo sapiens), P21728 | HEK293 T-REx D1 cells, calcium flux, agonist mode | hit rate 1% among 360,000 | AID 504660, 2011 | activation, % at 2 µM
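Agonism was scored from calcium flux recorded over 180 s (1 read/s) after pintool compound addition, following a 10-cycle baseline. Cells were inducible force-coupled HEK293 TREx D1, plated overnight at 30 C and loaded with no-wash calcium dye.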
TRHR enhancer: qHTS for Small Molecule Agonists and Allosteric Enhancers of Human TRH Receptor: Primary Screen for Enhancers. Thyrotropin-releasing hormone receptor (Homo sapiens), P34981. TRHR cells, fluo-8 calcium fluorescence, EC20 TRH enhancement. enhancement, % at 2 µM. hit rate 0.66% among 360,000. AID 493056, 2011; in the data active = enhancement above about 30%
Target sequence (P34981 whole entry, looked up): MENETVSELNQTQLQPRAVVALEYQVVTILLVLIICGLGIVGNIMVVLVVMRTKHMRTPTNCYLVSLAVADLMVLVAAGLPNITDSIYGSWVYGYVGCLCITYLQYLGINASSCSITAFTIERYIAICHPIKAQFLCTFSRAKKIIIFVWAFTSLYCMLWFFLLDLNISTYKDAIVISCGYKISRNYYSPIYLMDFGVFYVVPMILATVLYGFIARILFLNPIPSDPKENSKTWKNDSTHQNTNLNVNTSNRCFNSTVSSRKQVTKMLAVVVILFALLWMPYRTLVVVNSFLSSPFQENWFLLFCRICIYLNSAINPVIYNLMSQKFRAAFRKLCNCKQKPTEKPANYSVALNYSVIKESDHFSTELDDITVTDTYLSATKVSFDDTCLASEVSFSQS
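TRHR-expressing cells loaded with fluo-8 calcium dye were read kinetically (ex 480/em 530) during compound addition, then stimulated with an EC20 of TRH (10 nM final). Enhancement of the Gq-mediated intracellular calcium response was scored.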
TRHR agonist: qHTS for Small Molecule Agonists and Allosteric Enhancers of Human TRH Receptor: Primary Screen for Agonists | AID 493084, 2011 | hit rate 0.18% among 360,000 | TRHR cells, calcium flux fluo-8, FDSS agonist mode | activation, % at 2 µM
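In this calcium-flux screen, cells bearing human TRHR are dye-loaded with fluo-8, baselined for 10 cycles, then exposed to library compounds; positive kinetic calcium responses during the agonist phase mark hits, with TRH as control.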
Each line names hits and unclear results; the compound was inactive in the other large screens. Cut-off read from the data, not from the text of the source, unless noted: active = activation above about 30%; inactive = the rest.

CC(C)COc1ccc(C(=O)Nc2onc3c2CCCC3)cc1	D1 antag -44.9
O=C(Nc1cccnc1)C1COc2ccccc2O1 (stereo not given)	none
COc1ccc(CNC(=O)C(c2ccco2)N(Cc2cccs2)C(=O)Cc2cccs2)cc1 (stereo not given)	none
COc1cc(NC(=O)N2CCC(CN3CCCC3)CC2)cc(OC)c1OC	none
COc1cc(S(=O)(=O)N2CCN(Cc3cccs3)CC2)ccc1NC(C)=O	none (no result: D1 potentiator)
CSc1ccc(CCNC(=O)c2ccc(-c3nc(COc4ccc(C)cc4)c(C)o3)cc2)cc1	none
C=CCN(c1ccccc1)S(=O)(=O)c1cccc(C(=O)OCC(=O)NCCOC)c1	none
COc1ccc(CNC(=O)CCc2c(C)nc3c(c2C)c(=O)n(C)c(=O)n3C)cc1	none
CC(=O)Nc1cccc(NC(=O)c2cccc3cccnc23)c1	none
CC(C)Oc1cccc(C(=O)Nc2ccc3oc(-c4cccc(Cl)c4)nc3c2)c1	none
COc1ccc(C(=O)Nc2cc(S(=O)(=O)c3ccc(Cl)cc3)c(O)c(C)c2C)cc1	none
CCN(C(=O)CSc1nc2ccccc2n1CC(=O)NCc1ccc(OC)cc1)c1ccccc1	D1 agonist 35.4
CC(=O)c1ccc(N2CCN(C(=S)Nc3cccc(F)c3)CC2)cc1	D1 antag -40
COc1ccc(NC(=S)NCc2ccc(F)cc2)c(OC)c1	D1 antag -31
CC(C)C(=O)Nc1nnc(S(=O)(=O)N(C)Cc2ccc(F)cc2)s1	none
CCOc1ccccc1C(=O)Nc1ccc(-n2nncc2-c2ccccc2)cc1	none
CCOc1cccc2sc(N(CCCN(C)C)C(=O)c3ccc(S(=O)(=O)N(C)Cc4ccccc4)cc3)nc12	D1 antag -48, D1 agonist 42
O=C(Cn1c(-c2cccs2)cc2ccccc21)N1CCN(c2ccc(F)cc2)CC1	none
COc1cccc(CNC(=O)c2ccc(-n3c(C)cc4c3CCC(C)C4)cc2)c1 (stereo not given)	none
COc1cc(-c2nnc(-c3cccnc3)o2)cc(OC)c1OC	D1 antag -88.2
Cc1cccc(N2CCN(C(=O)c3ccccn3)CC2C)c1 (stereo not given)	none
Cc1[nH]c2ccccc2c1C(=O)CN1C(=O)C(=O)N(CCC2=CCCCC2)C1=O	D1 antag -32
O=C(NCc1ccc(F)cc1)c1cc2c(=O)n3ccccc3nc2s1	none
CNC(=S)N(Cc1cc2cc(C)cc(C)c2[nH]c1=O)C1CCCC1	none
CCOc1ccccc1OCCCCn1c(-c2ccc(Cl)cc2)nc2ccccc2c1=O	none
O=C(NNC(=O)C1CC2CCC1C2)c1sc2ccccc2c1Cl (stereo not given)	D1 antag -34
Cc1cccc(NC(=O)Cn2nnc(C(=O)Nc3ccccc3Br)c2N)c1C	none
COC(=O)c1ccc(-n2cncn2)c([N+](=O)[O-])c1	TRHR enhancer 37
O=C(NCCNC(=O)c1ccccc1O)c1ccccc1O	none
Cc1ccccc1Nc1c(-c2cccc(N(C)C)c2)nc2ccc(Br)cn12	none
CC(C)(c1ccccc1)c1ccc(OCCN2CCOCC2)cc1	none
CCCOc1ccc(Nc2cc(C)nc(C)n2)cc1	none
Cc1cccc(NC(=O)CSc2nc3ccc(NC(=O)COc4ccc(Cl)cc4)cc3s2)c1	D1 antag -32.0
CC(=O)Nc1ccc(-c2ccc(NC(C)=O)c(O)c2)cc1O	D1 antag -32.3
CCOc1ccc(S(=O)(=O)Nc2ccc(C(=O)N3CC(C)OC(C)C3)cc2)cc1 (stereo not given)	D1 agonist 31
O=c1c2cccc3c(N4CCOCC4)ccc(c32)c2nc3ccccc3n12	D1 agonist 72, TRHR agonist 51
CCCNC(=O)C1CCC(Cn2c(=O)c3sccc3n(Cc3cccc(OC)c3)c2=O)CC1 (stereo not given)	TRHR enhancer 53
COc1cc2c3nnc(-c4ccccc4)c-3cn(Cc3ccccc3F)c2cc1OC	none
